Compound activity deposited in PubChem by National Center for Advancing Translational Sciences (NCATS).
The list is not random: actives were taken first. Their share in the collection is about 19%.
HT1080 IDH1KD tx: toxicity to HT-1080 IDH1 knockdown cells (counter line). HT-1080 IDH1 knockdown viability, ATP luminescence, 48 h. Potency, µM (doses to about 46.1 µM), for inactives: top-dose activity, negative = toxicity, hits mostly cytotoxic. 360,000 compounds, 2% hits. AID 686971;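 also: potency is read from the fitted curve at half-maximal effect; 0% = DMSO wells and -100% = cell-free medium wells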
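CellTiter-Glo luminescence after 48 h compound exposure at 37 degrees C of IDH1-knockdown HT-1080 cells in 5% FBS RPMI. %Activity scaled between DMSO wells and cell-free media wells, with curves fitted and assigned curve classes.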
TDP1 cell noCPT: qHTS for Inhibitors of human tyrosyl-DNA phosphodiesterase 1 (TDP1): qHTS in cells in absence of CPT; DT40 Tdp1-/- hTDP1 cells, no CPT, ATP luminescence, 48 h; Potency, µM (top dose mostly 46.2 µM), for the others: at the top dose activity change, negative = growth inhibition, hits mostly inhibitors; 420,000 compounds, 15% hits; AID 686978, 2013; also: potency is read from the fitted curve at half-maximal effect; nearly all actives have a fitted effect of over 55% in size
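Camptothecin absent (DMSO only). Human TDP1-complemented DT40 knockout cells, 400 cells/well, 37 °C for minimum 48 hr; ATP measured via CellTiter-Glo, 30 min dark incubation, luminescence.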
HT1080NT lethal: kills 2HG-producing HT-1080-NT fibrosarcoma cells; HT-1080-NT fibrosarcoma viability, CellTiter-Glo ATP luminescence, 48 h; Potency, µM (doses to about 46.1 µM), for the others: at the highest dose activity, negative = less viability, usual class: cytotoxic; 360,000 compounds, 1.6% hits;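 also: NT is the 2HG producing partner of a matched IDH1 knockdown line; potency is read from the fitted curve at half-maximal effect; 0% = DMSO-treated cells and -100% = media-only wells without cells; nearly all actives have a fitted effect of over 55% in size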
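A 48-hour cytotoxicity screen used HT-1080-NT cells plated 2 hours before compound delivery. ATP-based CellTiter-Glo luminescence measured viability, normalized to DMSO and no-cell controls.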
IL-1B inflam inh: inflammasome signaling inhibition, IL-1 beta readout. THP-1 LPS/ATP IL-1B secretion, AlphaLISA, 16 h; stronger effect = lower value. activity change, % at 57.5 µM. 360,000 compounds, 4.7% hits; in the data active = activity change below about -50%; inconclusive = mostly about -30% to -49%
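Secreted IL-1B measured by AlphaLISA bead assay after 16 h compound exposure of THP-1 cells; compounds (final up to 57.5 uM) added 1 h before LPS (250 ng/mL) and ATP (1.25 mM) stimulation; lower signal means less secretion.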
TDP1 cell CPT: DT40-hTDP1 cell growth loss with CPT; Potency, µM (series often up to 46.2 µM), inactives show at the top dose activity change, negative = growth inhibition, hits mostly inhibitors; chicken DT40 Tdp1-/-;hTDP1 cells + 20 nM CPT, ATP luminescence, 48 h; 420,000 compounds, 12% hits; also: potency is read from the fitted curve at half-maximal effect; nearly all actives have a fitted effect of over 55% in size
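Cell growth measured by CellTiter-Glo luminescence after a minimum 48 h, 37 C compound exposure with 20 nM CPT in Tdp1-knockout DT40 cells stably expressing hTDP1, seeded 400/well; qHTS titration format.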
An asterisk follows results filed as active; ? = inconclusive; . = no result shown; [ ] = another dose, or the depositor's remark. Unless noted, calls follow the shape of the dose curve; as a rule, active = well fitted curve in the direction sought with a large enough effect; inconclusive = small, poorly fitted or top-dose-only effect, or another doubt; inactive = no such curve, though single readings can be large; an effect the other way counts as inactive or inconclusive. Unless noted, % is scaled to controls: 0 for no effect and ±100 for the full control effect.

SMILES | HT1080 IDH1KD tx | TDP1 cell noCPT | HT1080NT lethal | IL-1B inflam inh | TDP1 cell CPT
Cc1nc2ccccc2c2oc(C(=O)N3CCN(C4CCCCC4)CC3)cc12 | -4% | 12µM* | -7% | -4 | 21µM*
CN(C(=O)Cc1c[nH]c2ccccc12)C(C(=O)Nc1ccc2c(c1)OCO2)c1ccccc1 (centres undefined) | ? | ? | ? | -67* | -27%
Cc1c(Cl)c([N+](=O)[O-])nn1CC(=O)Nc1ccc2c(c1)OCO2 | -1% | -6% | 3% | -23 | -2%
O=C(CSc1ccc(Cl)cc1)N1CCC(c2nc3ccccc3s2)CC1 | -7%[9.24 µM] | ? | ? | -2 | 26µM*
Cc1cccc2cc(CN(C(=O)c3ccc(C(F)(F)F)cc3)C3CC3)c(N3CCC(O)CC3)nc12 | . | ? | . | . | -4%[9.04 µM]
CN(C)c1ncnc2c1nnn2C1OC(CO)C(O)C1O (centres undefined) | 0.46µM* | 0.33µM* | 0.58µM* | 96 | 0.58µM*
O=C(O)C1C2C=CC(C2)C1C(=O)NC1CCS(=O)(=O)C1 (centres undefined) | 16% | -2% | 25% | 14 | 2%
O=C(c1c(F)c(F)c(F)c(F)c1F)N1CCN(Cc2ccc3c(c2)OCO3)CC1 | -2% | -23% | -3% | ? | -46%
CCc1cc(=O)[nH]c(SCc2ccc(C)cc2)n1 | -2% | -8% | -1% | 30 | -15%
CC1(O)CC2C(CC1O)C2(C)C (centres undefined) | . | -37% | . | . | -3%
O=C(O)CCn1cnc2onc(-c3ccccc3Cl)c2c1=O | . | -10% | . | . | 15%
CCN(CC)CCNC(=O)C(=O)Nc1ccc2c(c1)N(S(=O)(=O)c1cccs1)CCC2 | ? | 16µM* | ? | -22 | 15µM*
COc1ccc(C(=O)N/N=C/c2ccc(OC)c(COc3ccccc3)c2)cc1 | -3% | ? | -13% | ? | ?
CCc1nnc(NC(=O)c2ccccc2NC(=O)C2CCN(C(=O)c3ccco3)CC2)s1 | . | 11µM* | . | . | 14µM*
CCc1nc2ccccc2n1CC(=O)OCC(=O)N(CC(C)C)c1c(N)n(Cc2ccccc2)c(=O)[nH]c1=O | 20% | 4% | 13% | 7 | -15%
Cc1ccc(/C=C/c2onc(C)c2S(=O)(=O)N2CCC(C(=O)NCc3ccco3)CC2)cc1 | . | -27% | . | . | -29%
O=C(Nc1cc(S(=O)(=O)N2CCOCC2)ccc1N1CCCC1)c1cc(=O)[nH]c2ccccc12 | 0% | -2% | -9% | -9 | -3%
O=S(=O)(CCSc1nc2ccccc2o1)c1nc2ccccc2s1 | 6.3µM* | 3.7µM* | 10µM* | -99* | 4.1µM*
CCOc1ccccc1NC(=O)C1CCCCN1S(=O)(=O)c1ccccc1 (centres undefined) | -2% | 21µM* | -1% | -5 | ?
O=C(Nc1ccccc1OC(=O)c1ccc(Cl)cc1)c1ccc(Cl)cc1 | 1% | 16µM* | -25% | 13 | ?
CNC[C@@H]1CC[C@@H](N)[C@@H](O[C@H]2[C@H](O)[C@@H](O[C@H]3OC[C@](C)(O)[C@H](NC)[C@H]3O)[C@H](N)C[C@@H]2N)O1 | . | 8% | . | . | 4%
CC(C)c1ccc(NC(=O)Nc2nc(C(N)c3ccccc3)cs2)cc1 (centres undefined) | ? | 23µM* | ? | -94* | ?
CCN(CC)C(=O)C1=C(C)N(CCCN2CCCC2=O)C(=O)C(CC(=O)NCCCN(C)C)C1 (centres undefined) | 9% | -9% | -2% | 12 | -7%
Cc1ccccc1OCCC(=O)N(Cc1ccccc1)c1c(N)n(Cc2ccccc2)c(=O)[nH]c1=O | -2% | -10% | -2% | -3 | ?
CC(C)c1ccc(NC(=O)c2ccc(NS(C)(=O)=O)cc2)cc1 | -25% | 4.6µM* | ? | -10 | 2.9µM*
SMILES | HT1080 IDH1KD tx | TDP1 cell noCPT | HT1080NT lethal | IL-1B inflam inh | TDP1 cell CPT
NC(=S)N/N=C/c1c[nH]c2ccccc12 | 2% | -6% | -13% | 0 | 11%
CC(C)(C)C(=O)OCC(=O)[C@H]1CC[C@H]2[C@@H]3CCC4=CC(=O)CC[C@]4(C)[C@H]3CC[C@]12C | . | 1% | . | . | 6%
CN(C)CC(C)(C)CNS(=O)(=O)c1cccc(Cl)c1Cl | 0% | -5% | 2% | 9 | 0%
O=C(NCc1ccco1)c1cc2n(n1)C(C(F)(F)F)CC(c1ccc(Cl)c(Cl)c1)N2 (centres undefined) | -16% | ? | -19% | 3 | ?
COc1ccc(CN2C(=O)C(NC(=O)c3ccccc3C)(C(F)(F)F)N=C2c2ccccc2)cc1 (centres undefined) | . | 15µM* | . | . | 21µM*
O=C(Nc1ccc(-c2nc3ncccc3o2)cc1)c1ccc([N+](=O)[O-])o1 | ? | 3.7µM* | ? | -80* | 8.2µM*
O=C(CCN1CCN(C/C=C/c2ccccc2)CC1)Nc1ccccc1 | -9% | ? | -12% | -15 | -26%
Cc1cccc2c(N3CCCC3)nc(CNS(=O)(=O)c3ccccc3Cl)nc12 | . | -29% | . | . | -13%[9.04 µM]
Cc1ccc2nc(SC(C(=O)c3ccccc3)c3ccccc3)nc(C)c2c1 (centres undefined) | -2% | 15µM* | -7% | 31 | ?
CCOc1cc2[nH]c(=S)n(Cc3ccc(C)o3)c(=O)c2cc1OCC | 12% | -30% | 14% | 6 | 29µM*
CCC1=NN2C(=N)/C(=C\c3ccc(OCCOc4ccc(NC(C)=O)cc4)cc3)C(=O)N=C2S1 | 4% | -6% | 0% | 2 | 9%
CCOC(=O)c1ccc(CN2C(=O)c3ccccc3S2(=O)=O)cc1 | 7% | -5% | 0% | 35 | -4%
O=C(CCC1N=C2c3ccccc3N=C(SCc3ccc(F)cc3)N2C1=O)NCc1cccs1 (centres undefined) | . | -7% | . | . | 1%
O=C(Cn1ncc(Cl)c(Cl)c1=O)NC1CCCCC1 | 15µM* | 15µM* | 13µM* | -100* | 10µM*
CC(C)C[C@@H](CN1CCCC1CN1C(=S)NC[C@@H]1Cc1ccccc1)N1C[C@H](Cc2ccccc2)N(CC2CCCCCC2)C1=S (some centres undefined) | -1% | ? | -21% | 42 | 10µM*
CC1CCCCC1NC(=S)Nc1cccc(S(=O)(=O)N(C)C)c1 (centres undefined) | -11% | ? | -15% | -11 | ?
COc1ccc(CCNC(=O)c2cc3cc(Cl)ccc3nc2N)cc1OC | 18µM* | 8.2µM* | -7% | 9 | 13µM*
COc1cc(C(=O)NCC(c2cccnc2)N2CCc3ccccc32)cc(OC)c1OC (centres undefined) | . | 21µM* | . | . | ?
C/C(=N/Nc1ccc(F)cc1)c1ccc(Cl)s1 | 23% | 0% | 10% | 7 | -2%
COc1ccc(CNC(=O)CN2CCC(NC(=O)c3ccc(OC)cc3)CC2)cc1 | -2% | -20% | -5% | -6 | 1%
